# From PubChem
# Pf Dd2 growth – Plasmodium falciparum Dd2 growth inhibition; P. falciparum Dd2 growth, SYBR Green, 72 h; Potency, µM (titrated, usually from 28.9 µM), inactives show top-dose activity, negative = inhibition, hits mostly inhibitors; 4.3% of 120,000 active; active = well fitted inhibition curve with a large enough effect;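 note: plate controls were DMSO vehicle for no effect and reference drug for full effect; nearly all actives have a fitted effect of over 65% in size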
#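 Infected erythrocytes (Dd2, 0.3% parasitemia, 2.5% hematocrit final) are added to compound in RPMI-1640/Albumax II medium, grown 72 h at 37C in low oxygen, then lysed with saponin/Triton-X containing SYBR Green and read by fluorescence.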
# * = called active by the depositor; i = inactive; [ ] = remark or other dose. The full list was thinned out, with hits kept by preference. Potency is the fitted concentration of half-maximal effect.
SMILES,Pf Dd2 growth
COCCOC1CCOC2(CCN(C(=O)CCc3nc4ccccc4[nH]3)CC2)C1 (stereo not drawn),17%
CN(C)c1cccc(C(=O)NC2CCN(c3cc(-c4ccc(Cl)cc4)[nH]n3)C2)c1 (stereo not drawn),7.9µM*
O=C1N[C@@H]2CCN(C(=O)c3cccs3)[C@@H]2C(=O)N1c1ccc(Oc2ccccc2)cc1,i
COc1ccccc1N1CCN(C(=O)c2cn(CC(C)C)c(=O)c3c2c2ccccc2n3C)CC1,7.9µM*
O=c1c(S(=O)(=O)c2ccccc2)cn(Cc2cccc(F)c2)c2cc(N3CCCC3)c(F)cc12,-14%
CNC(=O)c1ccc2c(c1)N=C(C)c1cc(C)ccc1S2,i
Cc1noc(C)c1CN1CCC2(CC1)CC(c1ccccc1)C(=O)N2C (stereo not drawn),-6%
CCc1ccc2c(c1)NC(c1ccc(C)cc1)=NC(c1cccs1)=N2,13µM*
CCCS(=O)(=O)N1C[C@@H](Oc2ccccc2)C[C@@H]1C(=O)NC,-4%
CCC(C)NC(=O)NCCc1noc(-c2cccnc2)n1 (stereo not drawn),79%
C=CCn1c(-c2ccc(F)cc2)cn2cc(C(=O)N(C)CCO)nc2c1=O,-11%
COc1ccc(NC(C)=O)cc1NC(=O)CC[C@H]1NC(=O)c2ccccc2NC1=O,-12%
CC(=O)Nc1ccc(C2(C(=O)N3CCCCCC3)CCC2)cc1,-21%
Cc1ccc(-c2nnc(Nc3cccc(O)c3)c3ccccc23)cc1S(=O)(=O)N1CCN(C)CC1,10µM*
CC(C)(C)OC(=O)N1CCC(Cn2c(=O)[nH]c3cccnc32)CC1,-18%[44.1 µM]
N#Cc1ccc(S(=O)(=O)NCC(=O)N2CCCCCNC(=O)CC2c2ccccc2)cc1 (stereo not drawn),-13%
CCCCc1ccc(NC(=O)c2ccc(=O)n(Cc3cccc(C)c3)c2)cc1,i
CCc1nc2c(c(-c3ccc(Cl)cc3)n1)CN(C(=O)Nc1ccccc1)CC2,11µM*
CCn1nnc2cc(C(=O)Nc3cccc(C(F)(F)F)c3)ccc21,-5%
CCc1c(C)nc(C)nc1N1CCN(C)C2(CCC(=O)N(CC)CC2)C1 (stereo not drawn),-1%
O=C1CC(c2ccccc2)N(Cc2cn[nH]c2-c2cccs2)CCCCCN1 (stereo not drawn),-9%
Cc1cnc(C(=O)N2CCCC(c3nc(-c4cccnc4)no3)CCNC(=O)CC2)cn1 (stereo not drawn),-22%
O=C(O)[C@H]1C[C@@H](C(=O)NCc2cccnc2)CN(Cc2ccccn2)C1,-5%
O=C1NCCC[C@@H]1NC(=O)[C@@H]1CN(C(=O)c2cccs2)CCN1C(=O)c1ccccc1,-13%
COc1cc(SC)ccc1C(=O)N[C@H]1CCN2C(=O)N(c3ccc(C)cc3)C(=O)[C@@H]2C1,-3%
SMILES,Pf Dd2 growth
Cc1ccccc1N1CCN(C(=O)[C@@]23CCCC[C@H]2N(C)C(=O)CC3)CC1,4%
Cc1ccc(C)c2c(C)c(C(=O)N3CCCC(O)(CN4CCCC4)C3)[nH]c12 (stereo not drawn),11µM*
CN(Cc1ccccc1)C1CCc2ccccc21 (stereo not drawn),-17%[44.1 µM]
CCOC(=O)C1CCN(C(=O)c2c[nH]c3ncccc23)CC1,0%[44.1 µM]
OCc1ccc(CN[C@H]2[C@H](O)[C@@H](N3CCC(Cc4ccccc4)CC3)[C@@H]3OC[C@H]2O3)o1,i
Cc1ccc(Cl)cc1-n1nc(-c2c(C)nc3scc(CC(=O)NCC(C)C)n3c2=O)cc1C,-3%
Cn1cc(CNC(=O)C[C@@H]2C[C@H]3O[C@H](CN)[C@@H](O)[C@H]3O2)cn1,32%[44.1 µM]
CCOc1ccccc1N1CC(c2nc3ccccc3n2Cc2c(C)cc(C)cc2C)CC1=O (stereo not drawn),29%
Cc1cc(Cl)ccc1S(=O)(=O)N1CC(c2nc(-c3ccncc3)no2)C1,-23%
CCNC(=O)[C@@H]1C[C@H](NC(=O)Cc2ccccc2C)CN1C1CCCC1,-7%
O=C(C1CC1)N1CCCN(Cc2ccc3c(c2)OCO3)c2ccccc21,8.9µM*
COc1ccc(OC)c(NC(=O)c2ccc3c(Cl)c4c(nc3c2)CCCC4)c1,-5%
Cc1cccc(OCC(=O)N2CCC(n3cc(-c4nc(-c5ccccc5)no4)nn3)C2)c1 (stereo not drawn),173%
COCc1nncn1C1CCN(S(=O)(=O)c2ccc(Cl)c(C)c2)CC1,-13%
O=C1CCN(S(=O)(=O)c2ccccc2)CCCN(C(=O)Cc2cccc(F)c2)CCN1,-13%
CNCC(=O)N1CCC(n2nccc2NC(=O)Nc2ccccc2Cl)CC1,-5%
COCCN(Cc1cnn(-c2ccccc2C)c1)CC1CC1,7.1µM*
COc1ccccc1NC(=O)Cn1c(=O)n(Cc2ccccc2)c(=O)c2c3c(sc21)CN(C(C)=O)CC3,-10%
O=C(NC1CCCN(c2cc(-c3ccccc3)[nH]n2)C1)c1cc(F)ccc1Cl (stereo not drawn),i
CC(=O)NC1CC2(CCN(C(C)=O)CC2)Oc2ccccc21 (stereo not drawn),-5%[44.1 µM]
O=C(c1ccc(Cl)cc1)N1CC2(CCN(C3COC3)CC2)Cc2ccccc21,10%
COCCN1C(=O)c2cccn2CC1CNC(=O)CC(C)C (stereo not drawn),1%
COc1ccc(-c2noc(-c3cccn3CC(=O)Nc3ccc(C)c(C)c3)n2)cc1F,i
Cc1c(Cl)cccc1NC(=O)Cn1ccn2nc3c(c2c1=O)CCCC3,-9%
CCCCS(=O)(=O)N1C[C@@H](C(N)=O)[C@H](c2n[nH]c(C)n2)C1,22%
SMILES,Pf Dd2 growth
CCNC(=O)N1CCCC(Cc2noc(-c3ccccc3)n2)C1 (stereo not drawn),-24%
CC(C)C(=O)N1CC[C@H]2COC(=O)N2c2cc(F)ccc2C1,8%[44.1 µM]
CN1Cc2cccn2CC1CNC(=O)Cc1cccc(F)c1 (stereo not drawn),-25%
CCN(CC)c1cc2c(cc1F)c(=O)c(S(=O)(=O)c1ccccc1)cn2Cc1ccccc1,13µM*
CN1CCC(N2CCOC[C@H]2c2ncc(C(C)(C)C)[nH]2)CC1,9%[44.1 µM]
CCc1nc(CN2CCN(Cc3ccc(C)o3)C(CCO)C2)c(C)[nH]1 (stereo not drawn),-10%
CC(C)c1nc2c(c(-c3ccc(O)cc3)n1)CN(C(=O)c1ccc(Cl)nc1)CC2,i
CC(C)c1ccc(CN2CC(CNC(=O)c3cnn(C)c3)C3(C2)CN(c2ccccc2)C3)cc1 (stereo not drawn),i
Cc1ccccc1-c1cc(-c2cn[nH]c2)c2cncn2c1,-26%[44.1 µM]
O=C([C@H]1C[C@H](Oc2ccccc2)CN1C(=O)c1ccco1)N1CCOCC1,-4%
O=C(NCc1ccccc1)C1CCN(c2ncnc3c2nc2n3CCCCC2)CC1,22%
CCCNC(=O)[C@@H]1Cc2cn(Cc3nccn3C)c3cccc(c23)[C@H](CC(C)C)N1,10µM*
O=C(c1cccnc1)N1CCCC2(C1)C(=NC1CCCC1)NC(=O)N2c1cc(F)cc(F)c1 (stereo not drawn),-17%
COc1ccc(N2CCN(C(=O)CSc3n[nH]c(-c4ccccc4Cl)n3)CC2)cc1,-5%
CCc1nc2cc(N3CCC(C(=O)N4CCN(C)CC4)CC3)cnc2nc1CC,i
O=C(CC1CNCCO1)NCc1nc(-c2cccc(F)c2)c(-c2ccccn2)[nH]1 (stereo not drawn),-14%
CC(C)N1C[C@H](O)C[C@H]1c1nnc2n1CCN(C(=O)c1cccc3nccnc13)CC2,21%
CCc1nccn1CC(=O)Nc1nn(C)c2cccc(Oc3cccnc3)c12,-11%
CNS(=O)(=O)c1ccc(CN2CCCC3(C2)CN(C)C(=O)O3)cc1 (stereo not drawn),-5%
CCOC(=O)c1ccc2c(c1)[C@@H]1C=CC[C@@H]1[C@H](c1cccc(OC)c1OC)N2,0.45µM*
CC(C)(C)NC(=O)C[C@@H]1CCNC[C@@H]1Cc1cc(-c2ccc(C(C)(C)C)cc2)on1,4µM*
COc1ccc(NC(=O)Cn2nc3n(c2=O)CCCC3)cc1,15%
O=C(CC(F)(F)F)N1CCC(N2C(=O)C3(CCCC3)C2c2ccccc2)CC1 (stereo not drawn),6.3µM*
Cc1ccc(C)c(S(=O)(=O)c2nnn3c2nc(Nc2ccc(F)c(Cl)c2)c2sccc23)c1,13µM*
O=C1NC(=NC2CCCCC2)C2(CCN(Cc3cccnc3)C2)N1c1cccnc1 (stereo not drawn),-4%
Cc1cnc(=O)[nH]c1SCC(=O)Nc1cc(C(F)(F)F)ccc1Cl,5%
O=C(NC1CCCC1)c1ccc2c(c1)N(Cc1ccccc1)C(=O)c1ccccc1S2,-24%
